Reference: the supplement of paper PMC11417369
In all, about 25,000 sequences were measured (“ln(normalized median fluorescence intensity)”: median about 6.7, highest 2% from about 10 on). The sample holds the highest values, similar sequences and a random draw of the others, so the mix is not that of the screen.

Each sequence was assayed on PfHDP1 homeodomain (GST-tagged) (assay: gcPBM binding intensity (ln(normalized median fluorescence intensity)); higher = stronger DNA binding).
How it was run: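 For binding intensity, the highest Masliner-normalised natural-log median intensity across replicate spots of either probe orientation was taken. Protein bound to the array was stained with Alexa488 anti-GST antibody and scanned at 488 nm. The protein, GST-tagged P. falciparum DNA-binding domains from E. coli at about 25 μg on average, had been applied for 1 h to an Agilent 4 × 180k array of primer-extended double-stranded 36-bp intergenic genomic probes and negative controls.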

Sequence | gcPBM binding intensity (ln)
TAAATACATAAAAATTGTACACATTGTTTTCTCTTT [XGTACX_site6435] | 6.49
ATATATATATTTATATTTATATGTAAATATCAACGT [TGCATGCA_negctrl_site32] | 8.19
TAAATATAAACACAAACACACACATATATATATATA [CACACA_site7978] | 9.27
ACAAAAAAATAAGGTGCACACAAAAAAAAAAAAAAA [CACACA_site8171] | 9.22
ATAAAATATATATATATAAAAATAAATACATAAATA [GTGCAC_negctrl_site157] | 6.31
TAATACTTTTAATCTACACACGCTGAGACATGCTTT [CACACA_site1484] | 6.14
AAAATATAATATAATGCACACATAAAAAAAAAAAAA [CACACA_site7989] | 9.84
TCTTTATGTAAGGTCTTCCACAAAAAAATTAAAAAA [TGCATGCA_negctrl_site229] | 6.21
AGAGTACAAGTAAATACACACATATAGATGAAAATA [CACACA_site6635] | 6.88
TATTTTATCATTTGCACACGCACACCGACATAAAAA [CACACA_site4348] | 10.6
TTATATTAAAAAAGATGTACGTTTAGGAAAAATATA [XGTACX_site7456] | 6.53
TCATAACAACTTTGTGTGCACATAAAACATGTATAT | 11
AACTTTTTTATATGCACACATAAACAAGGATATATA [CACACA_site2874] | 10.3
AAAAATATATATATATATATATATATATTATTTTTT [TGCATGCA_negctrl_site378] | 7
ATTATGAAATATCGTGCACACACGAATAATATAAGA [CACACA_site1294] | 9.49
TTTGAAATAAATAATGCACACTCTACATATATACGT [CACACA_site2244] | 10.6
TTATTATGTATATATGCACACAATACCCAAAACAAC [CACACA_site80] | 9.84
AAAAAAAAAAAAAACACACACAAATTTAATATATAT [CACACA_site1695] | 6.64
TATAATATTTGGTGCACACAAATTAACAACTGTTTA [CACACA_site3742] | 10.8
TAATTTCTTATGTAGTGTACAAATAATATATGATAT [XGTACX_site597] | 6.39
TATACATACTCACCCACACACAAAAAAAAAAAAAAA [CACACA_site862] | 6.43
ACATTAACATTGTTGGTGCAAAATTAATATGTTTTT [GTGCAC_site9673] | 10.7
AACTCATAGGAGTGTGCACACAAAAAATTAAAAAAA [CACACA_site8996] | 11
ATGAAAAAAAGACATGCATGTAAATATAAATTGCTT [TGCATGCA_site504] | 6.68
AATAAAAAAAAATGCACACATATATATATATATATA [CACACA_site2421] | 9.87

Sequence | gcPBM binding intensity (ln)
TAATAAATCCTATATAGTACATATATGCAAGTATGT [XGTACX_site3955] | 6.97
TATATTCATAATATTACACACGTTCATTTATTTTAA [CACACA_site2031] | 6.67
AAATAATAAAAAAAATGTACACGTAAATATTATATT [XGTACX_site8125] | 6.99
TATATGAAAATGTTCATACACACATAAAAAAAAAAA [CACACA_site3237] | 6.41
ATATATATTTAAAAAAGTACAGAAGAAAATAACCCA [XGTACX_site642] | 7.19
ATTATGTTATTATTTTGTACACATAAATAATACGTT [XGTACX_site816] | 6.61
AAATCAAACTTTGGTGTGCACAAATATATACATATA [GTGCAC_site9986] | 11
ATTGCTTTTCTTTTTGCACACTTATGCATATATATA [CACACA_site2584] | 10.4
CGTATTATTTTATAAACACACAAGGGGGCATGTATA [CACACA_site6489] | 7.82
AAAAAAAAAAAAAAAAGTACACATCATTTTATGAAA [XGTACX_site1402] | 6.41
GAAAAATTAAAAATAACACACACATATATATATTTA [CACACA_site8896] | 6.38
TTTTTTTTTTTTTTTGCACACTATATTTAATATAAG [CACACA_site2444] | 9.31
AAAAAAAAAAGAAACACACACATATATATATATAAT [CACACA_site5052] | 6.7
AATAATAAAAAATATACACACATATATAAATAAATA [CACACA_site6164] | 6.35
AATAATTTGGTCTTATCAAAAATTAAAAATAAATAA [XGTACX_negctrl_site430] | 6.05
TTCATATAAATACATGCACACAAAAATATCAATACA [CACACA_site8753] | 8.91
TAATGTATTATATTTTGTTTTCTTCCACCAAAAAAA [XGTACX_negctrl_site64] | 6.41
TTATATGCATAAAAAGGTACACATATATAAATAAAT [XGTACX_site6894] | 6.68
TTGTATTCATAACAACGTACATATTTTGTAACTAAA [XGTACX_site4029] | 6.26
TAAGAAATAAATAGTACACACATAGACACCCACCGA [CACACA_site1516] | 7.1
CACTGTAAATAGAAAGTGCAAAAATTGTAAATAAAA [GTGCAC_site9980] | 9
ATTTATATTTAATATACACACATTATTTTTTTATAT [CACACA_site574] | 6.86
CTATTTCAATTTAGTGCACACATTTTAATTTATAAG [CACACA_site2040] | 10.9
TATATATATTTATGCACACAAAATATATTATATAAT [CACACA_site5955] | 10.4
AAAATATAATATAATGCACACATAAAAAAAAAATCA [CACACA_site7922] | 10.2

Sequence | gcPBM binding intensity (ln)
TTCTTACACGTTTGCACACTAAAATATATATATATA [CACACA_site434] | 10.7
TTACACATGAGAAAATGTACATATAATAAAATATGT [XGTACX_site904] | 6.52
AAAGAAATGAAATATACACACATACATAAATACATA [CACACA_site6081] | 6.68
TCGTGTGAAAATATTACACACATTTACTATAGTATC [CACACA_site7590] | 6.65
TTATATGTATTTCTTTGTACACATTTTTATATATAT [XGTACX_site1462] | 7.16
CATAAATTAATAGTCACACACGTATTTTTTATATAT [CACACA_site2526] | 6.16
GTGCAAAATATTTTTACACACAAATTCTTACAACAG [CACACA_site7556] | 7.77
TGTAGAAATGGGTGCACACACATATAAAATCTATAT [CACACA_site7224] | 10.4
TATAATTATTTTTTCACACATATGTATTTATATATA [CACACA_site4205] | 7.05
AATTATATATAAAGAAGTACTATTTCAAGGAGTTTT [XGTACX_site3837] | 6.34
TATAATAATAATTATACATGCATGAATATTTATATG [TGCATGCA_site811] | 6.46
GTATAAAAATTTAGGAGTACAATATATTTATAATAT [XGTACX_site2127] | 6.5
GAAAACGTTTGAAGTTGTACATATGTATAAAAAGAA [XGTACX_site2304] | 7.74
CATATAGTATAAATTTGTACATAAATATATATATAT [XGTACX_site7477] | 8.91
TAATGATAAATACATACACACAAAAAATGATATATA [CACACA_site7258] | 6.48
TTTTTGAGTGCACATACACACAGACATACATTTAAA [CACACA_site5813] | 10.4
TATTGTATTTCATATTGTACTAAAAAAAAAAAAAAG [XGTACX_site6694] | 6.24
ATGGACTTTTATAGTTGTACATACTATGAGAACTTT [XGTACX_site2800] | 7.08
GCACACATATAATTAAACATATATTTGTATTATTTT [GTGCAC_negctrl_site327] | 6.5
ATATATATATTTATATGTACATAATATAAAATTTCT [XGTACX_site3720] | 7.7
TAAATTATAATATGCACACAAAATGTTATATTAAAA [CACACA_site376] | 9.55
AAATTATAAAATAACTGTACCAATCCTTTTTTTTTA [XGTACX_site2229] | 5.84
TGTCCTTATTTGCACACACACATATAAGAAATTTAA [CACACA_site7485] | 10.5
TAAATTAAAAAAAAAAACAAAAAAAAAGCAACAAAA [CACACA_negctrl_site1318] | 6.62
ATCAAAATTGTCATTACACACCTTTATTTTTAGAAT [CACACA_site1813] | 6.6

Sequence | gcPBM binding intensity (ln)
TATTTCAAATGTTATGTGCACATATTAATCCTACTT [GTGCAC_site9738] | 10.7
ATATATATATATTGCACACATATAAATATATATATT [CACACA_site807] | 10.6
AAAAAATTATAAAAGTGTACATATATATATATATAT [XGTACX_site154] | 9.48
TTATCATTTGGACACGCACACACACCGAAAAAGAAA [CACACA_site8008] | 7.13
TATTTTTTCTTTCATTGTACTTTTTTTTTGTTTTGT [XGTACX_site4081] | 6.8
TATATATATATATTCACACATAAATATATGCACCCA [CACACA_site4263] | 11
TTTTTATATTTTTGCACACATTCTTTACTCTTCAAA [CACACA_site2210] | 10.4
AACTGTACAATTTTTGTGCACAATAATTATTAATAT [GTGCAC_site9462] | 11
GAGATTTATTTATGTGCACACTAGAACAATTGGATC [CACACA_site2090] | 10.5
GTTATATGAACTTATATACACACCATTTTTGTAAAT [CACACA_site695] | 6.69
TATGTATAAATATATGCACACATATATATATTTATA [CACACA_site9150] | 9.35
TAATATATCTATAATACACACTATTCTAATCACATA [CACACA_site6731] | 6.49
CAGGTGCACTATATTACACACGCTTCTTTTTTTTTA [CACACA_site2069] | 11
ATATATATATATATATGTACTTATTTATCGTATTAT [XGTACX_site3520] | 9.59
TTATAATTTTAATGTGCACACAATTAAAATATTATA [CACACA_site5172] | 10.2
GAAATGTGATAATATACACACACGCATATATATATA [CACACA_site4332] | 8.82
AATTATTTACCCTATACACACAAAACAGACTAAAAA [CACACA_site6688] | 6.76
AAAAGTTGTATTTGCACACATAAAAAAAAGATATTA [CACACA_site3840] | 10.3
TTAATTATAAGAAAAAGTACTCATTACATTATAGAA [XGTACX_site678] | 6.12
TGTGCTCAAAATTATGCACACACCTAAAATTAATTT [CACACA_site8950] | 10.7
GTAATATCAATATAAAGTACACACTATAGTATGTAT [XGTACX_site4714] | 6.4
TCGTAGTTACTATGGCAAGAAAATAAACGGTCTTGT [GTGCAC_negctrl_site684] | 6.6
TCTTTTATGCACATTGAGTAAACAACATATTTTTAA [TGCATGCA_negctrl_site561] | 10.9
